Measured potencies and affinities stand elsewhere. Records with an inconclusive call do not appear. Activity calls are given as the source filed them.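 How the source made its calls: active means a valid curve of falling signal whose half-effect concentration is at most ten times the top tested dose; inconclusive means flat curve at 30 to 70% inhibition, or poor fit; inactive means signal rise, flat within 30%, or potency beyond limit.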
biological target: Scavenger receptor class B member 1 (Mus musculus) (UniProt Q61009); assay: inhibitors of SR-BI mediated HDL lipid uptake, dose response, ldlA[mSR-BI] cells, fluorescence, cherry pick (AID 493194); conditions: CHO ldlA[mSR-BI] DiI-HDL uptake fluorescence, 3 h; series mostly up to 35 µM;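 further: CHO cells lacking LDL receptor and overexpressing mouse SR-BI; cellular uptake of fluorescently labeled HDL measured as cell fluorescence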
Sequence (Q61009 whole entry, looked up): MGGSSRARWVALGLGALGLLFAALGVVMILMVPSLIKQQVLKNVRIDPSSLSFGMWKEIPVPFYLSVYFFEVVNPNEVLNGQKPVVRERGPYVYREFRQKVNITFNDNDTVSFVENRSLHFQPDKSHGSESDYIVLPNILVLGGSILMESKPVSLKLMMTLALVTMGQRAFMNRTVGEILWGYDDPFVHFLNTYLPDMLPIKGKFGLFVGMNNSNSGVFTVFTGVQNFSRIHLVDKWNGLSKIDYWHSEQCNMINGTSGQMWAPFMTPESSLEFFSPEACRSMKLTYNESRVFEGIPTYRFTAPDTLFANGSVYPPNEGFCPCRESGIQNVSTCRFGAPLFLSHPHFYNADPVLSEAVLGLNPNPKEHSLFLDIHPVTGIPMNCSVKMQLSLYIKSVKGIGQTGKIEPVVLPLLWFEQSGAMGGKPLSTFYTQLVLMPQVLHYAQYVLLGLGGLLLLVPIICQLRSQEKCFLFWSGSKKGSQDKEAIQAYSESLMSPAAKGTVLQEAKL

outcome, inactive:
O=C(C1=COCCO1)N(Cc1nnc(-c2ccccc2Cl)o1)C1CC1
CC(=O)Nc1nc(-c2ccccc2)nc(-c2ccccc2OC(C)=O)n1
Cc1cc(C(=O)COC(=O)c2ccc(Cl)c(S(N)(=O)=O)c2)c(C)n1C1CC1
O=C(Nc1cccc(NC(=O)c2ccccc2Cl)c1)c1ccc(F)cc1
CCOC(=O)C1CCCN(S(=O)(=O)NC[C@H]2O[C@@H](n3cnc4c(N)ncnc43)[C@H](O)[C@@H]2O)C1 (stereo partly drawn)
O=C(NCN1C(=O)C2C3C=CC(C3)C2C1=O)OC1CCCCC1 (stereo not drawn)
Cc1ccc(-c2csc(N3CCN(c4ccc5nc(-c6ccncc6)n(CCN6CCCCC6)c5c4)CC3)n2)cc1
O=C(NC1CCCC1)C(c1c[nH]c2ccccc12)N(C(=O)Cn1nnc(-c2ccc(Cl)cc2)n1)c1ccccc1 (stereo not drawn)
COc1cc(/C=C/C(=O)Nc2cccc(S(=O)(=O)NC3=NCCCCC3)c2)ccc1OCC#N
COc1ccc(-c2nnn(CC(=O)N(CC(=O)NC3CCCC3)c3cccc(C)c3)n2)cc1OC
COc1ccc(N2CCN(C(=O)c3cc(=O)[nH]c4ccccc34)CC2)cc1
Cc1cc(C)cc(N(CCC#N)C(=O)COC(=O)CCc2c[nH]c3ccccc23)c1
CCc1cc(CNC(=O)C2CCC(=O)N(CCc3cccc(F)c3)C2)on1 (stereo not drawn)
CCCC(=O)Nc1ccc(Cl)c(NC(=O)c2cccc(OC)c2)c1
CC(=O)Nc1ccc(S(=O)(=O)Nc2cc(C)c(-n3nc4ccccc4n3)cc2O)cc1
Cc1cccc(N2CCN(C(=O)CN(C)S(=O)(=O)c3ccc4c(c3)CCC(=O)N4)CC2)c1C
CC(C)c1ccc(NC(=O)c2sccc2-n2cccc2)cc1
Cc1ccc(Sc2nc(-c3ccccc3)nnc2C(F)(F)F)cc1
Cc1c(Cl)cccc1S(=O)(=O)N1CCC(C(=O)NNC(=O)C2CC2)CC1
Fc1ccc(-c2cc(-c3cccs3)cc(-c3ccccc3)n2)cc1
CCOC(=O)N1CCC(NC(=O)c2ccc3c(c2)N(Cc2ccc(F)cc2)CCS3)CC1
COc1ccc(CCC(=O)Nc2ccc(-c3noc(-c4ccc(OC)c(OC)c4)n3)cc2)cc1
Cc1ccc2nc3c(c(C(=O)OCC(=O)N(C)C4CCS(=O)(=O)C4)c2c1)CCCC3 (stereo not drawn)
COc1ccc(OC[C@@H](O)CNC(=O)c2cccc3c2C(=O)c2ccc(-c4ccc(F)cc4OCc4ccccc4)cc2S3(=O)=O)cc1
Cc1cc(C)nc(N2CCC(C(=O)N3CCN(c4cc(Cl)ccc4C)CC3)CC2)n1
CC(CCc1ccccc1)NC(=O)C1CCN(C(=O)c2sccc2-n2cccc2)CC1 (stereo not drawn)
CS(=O)(=O)N1CCc2cc(C(=O)Nc3cccc([N+](=O)[O-])c3)ccc21
COCCCN(C(=O)c1ccco1)c1nc(-c2ccc(OC)cc2)cs1
Cc1ccc(-c2nn(-c3ccccc3)cc2/C=C/C(=O)OCC(=O)NC2CC2)o1
O=C(OCc1ccccc1)N1CCC2CC1c1cc(-c3ccccc3)ccc12 (stereo not drawn)
COc1ccc(N2C(=O)C3C(C2=O)C3(c2ccccc2)c2ccccc2)cc1 (stereo not drawn)
CC(C)(C)NC(=O)N1CCN(c2ncccc2C(F)(F)F)CC1
COc1ccc(-c2nc(CN3CCN(c4ncnc5ccccc45)CC3)c(C)o2)c(OC)c1
COc1ccc(NC(=O)c2ccc3c(c2)CCN3S(=O)(=O)c2ccccc2)cc1
CCCCN(Cc1ccccc1)c1ncnc2nc[nH]c12
CN(Cc1cc(Cl)cc(Cl)c1O)Cc1c(O)ccc2ccccc12
CC(=O)Nc1cc(NC(C)=O)cc(C(=O)OCC(=O)N(c2ccccc2)C2CCS(=O)(=O)C2)c1 (stereo not drawn)
COC(=O)c1ccc(C(=O)Nc2nc3cc(N)c(C)cc3s2)cc1

— PubChem BioAssay AID493194 (Broad Institute, 2011)
